A selection: hits, their analogues and other compounds. The true share with any hit is near 11%.
NPR1 antag: Natriuretic polypeptide receptor (hNpr1) antagonism - Primary qHTS; Atrial natriuretic peptide receptor 1 (Homo sapiens), P16066; HEK293 hNpr1 GloSensor cGMP, ANP-stimulated luminescence; Potency, µM (series often up to 46.3 µM), inactives show top-dose activity change, negative = inhibition, usual class: inhibitors; 1.6% of 76,000 active; AID 1347048, 2019; calls by dose curve; note: % is set by controls: 0 for no effect and ±100 for the full control effect; nearly all actives have a fitted effect of over 60% in size
Target sequence (P16066 whole entry, looked up): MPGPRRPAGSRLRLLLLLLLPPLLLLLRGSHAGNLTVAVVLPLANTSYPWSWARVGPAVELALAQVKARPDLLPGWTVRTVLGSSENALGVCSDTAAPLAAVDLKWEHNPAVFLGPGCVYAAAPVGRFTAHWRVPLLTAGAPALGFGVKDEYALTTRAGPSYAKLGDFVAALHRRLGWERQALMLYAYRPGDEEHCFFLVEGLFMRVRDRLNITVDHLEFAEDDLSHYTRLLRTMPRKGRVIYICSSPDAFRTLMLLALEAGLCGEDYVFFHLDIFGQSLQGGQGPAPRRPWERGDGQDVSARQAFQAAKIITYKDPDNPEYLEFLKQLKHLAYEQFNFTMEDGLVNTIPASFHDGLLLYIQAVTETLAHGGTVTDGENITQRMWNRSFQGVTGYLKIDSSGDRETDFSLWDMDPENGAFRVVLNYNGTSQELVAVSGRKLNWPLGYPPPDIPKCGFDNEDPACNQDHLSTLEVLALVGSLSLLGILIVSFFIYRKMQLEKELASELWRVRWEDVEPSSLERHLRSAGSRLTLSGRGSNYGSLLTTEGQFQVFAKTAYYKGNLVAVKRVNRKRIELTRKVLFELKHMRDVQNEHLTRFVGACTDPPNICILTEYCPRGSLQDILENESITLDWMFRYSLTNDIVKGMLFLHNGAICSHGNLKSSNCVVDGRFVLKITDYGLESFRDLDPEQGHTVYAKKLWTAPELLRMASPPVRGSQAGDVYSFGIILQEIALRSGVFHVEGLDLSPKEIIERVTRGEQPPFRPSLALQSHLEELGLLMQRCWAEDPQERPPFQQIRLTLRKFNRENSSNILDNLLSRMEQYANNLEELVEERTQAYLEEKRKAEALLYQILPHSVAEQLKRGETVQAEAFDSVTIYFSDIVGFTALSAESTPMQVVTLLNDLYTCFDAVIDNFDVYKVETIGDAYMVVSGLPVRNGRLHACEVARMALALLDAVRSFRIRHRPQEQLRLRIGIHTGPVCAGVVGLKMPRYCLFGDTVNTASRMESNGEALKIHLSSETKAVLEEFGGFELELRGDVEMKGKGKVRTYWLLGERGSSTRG
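Compound pre-incubated 30 min at room temperature on GloSensor-loaded HEK293 cells stably carrying hNpr1 and the pGS-40F cGMP biosensor. Stimulation uses hNppA at 0.1 nM final; luminescence is taken at baseline and 20 min post-agonist.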
HEK293 tox: Cytotoxic Profiling in HEK 293 Cell Line of Diverse Libraries Using Quantitative High-Throughput Screening; HEK 293 viability, ATP luminescence (CellTiter-Glo), 48-72 h; Potency, µM (doses to about 115 µM), for the others: at the highest dose activity change, negative = cytotoxicity, usual class: inhibitors; 6.6% of 94,000 active; AID 1345083, 2018; note: % is set by controls: 0 for no effect and ±100 for the full control effect; nearly all actives have a fitted effect of over 60% in size
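Luminescence from cellular ATP, measured with CellTiter-Glo, indicates HEK 293 viability. Cells plated at 250 cells/well are treated with compound for 48 or 72 hr at 37 degree Celsius before reagent addition.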
Luciferase inh: Firefly luciferase inhibition profiling of diverse chemical library using quantitative high-throughput screening | purified P. pyralis luciferase, luminescence, biochemical | Luciferin 4-monooxygenase (Photinus pyralis), P08659 | Potency, µM (highest dose often 115 µM), actives largely listed as inhibitors | 2.5% of 76,000 active | AID 1347043, 2019; note: % is set by controls: 0 for no effect and ±100 for the full control effect; nearly all actives have a fitted effect of over 65% in size
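Luminescence read by CCD imaging after purified firefly luciferase (10nM final) was added to substrate buffer holding 10uM D-luciferin and 10uM ATP, pH 7.5, pre-dosed with compound.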
3T3 cytotox: Cytotoxic Profiling in NIH 3T3 Cell Line of Diverse Libraries Using Quantitative High-Throughput Screening. Potency, µM (highest dose often 96.7 µM), without a hit: at the top dose activity change, negative = cytotoxicity, usual class: inhibitors. 4.3% of 94,000 active. AID 1345082, 2018. NIH 3T3 viability, CellTiter-Glo ATP luminescence, 48-72 h; note: % is set by controls: 0 for no effect and ±100 for the full control effect; nearly all actives have a fitted effect of over 55% in size
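ATP-dependent luminescence (CellTiter-Glo) served as the viability signal for NIH 3T3 cells treated with compound for 48 or 72 hr at 37 °C.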
Npr1 antag conf: Natriuretic polypeptide receptor (hNpr1) antagonism - Confirmation | 76% of 1,400 active | AID 1347044, 2019 | shares compounds with NPR1 antag | Potency, µM (titrated, usually from 57.6 µM), for inactives: at the top dose activity change, negative = inhibition, hits mostly inhibitors | HEK293 hNpr1 cGMP GloSensor luminescence, ANP-stimulated; calls by dose curve; note: nearly all actives have a fitted effect of over 70% in size
NPR2 antag: Natriuretic polypeptide receptor (hNpr2) antagonism - Subtype selectivity assay. shares compounds with NPR1 antag. HEK293 hNpr2 GloSensor cGMP luminescence, CNP-stimulated. Potency, µM (titrated, usually from 57.6 µM), inactives show top-dose activity change, negative = inhibition, actives largely listed as inhibitors. 67% of 1,400 active; calls by dose curve; note: nearly all actives have a fitted effect of over 70% in size
FLuc inh counter: Natriuretic polypeptide receptor (hNpr1) antagonism - Confirmation firefly luciferase (FLuc) inhibition counterscreen; shares compounds with NPR1 antag; Potency, µM (doses to about 57.6 µM), for the others: at the highest dose activity change, negative = inhibition, hits mostly inhibitors; 0.7% of 1,400 active; purified FLuc enzyme, luminescence, Km substrate; note: 0% is about no effect
GloSensor ctrl: Natriuretic polypeptide receptor (hNpr1) antagonism - Counterscreen GloSensor control cell line; shares compounds with NPR1 antag; HEK293 GloSensor cGMP, SNP-stimulated, luminescence; Potency, µM (doses to about 57.6 µM), without a hit: top-dose activity change, negative = inhibition, most hits filed as inhibitors; 69% of 1,400 active; AID 1347051, 2019; calls by dose curve; note: % is set by controls: 0 for no effect and ±100 for the full control effect; nearly all actives have a fitted effect of over 70% in size
* marks the source's active call; other numbers are inactive results; [ ] = dose if it differs, or a comment. Unless noted, calls come from the whole dose curve; as a rule, active = well fitted curve in the direction sought with a large enough effect; inconclusive = small, poorly fitted or top-dose-only effect, or another doubt; inactive = no such curve, though single readings can be large; an effect the other way counts as inactive or inconclusive. Potency is the fitted concentration of half-maximal effect.

`CC1(C)Cc2nc(N3CCOCC3)ncc2C(NC(=O)NC(C)(C)C)C1` (stereo not drawn) gave NPR1 antag 3%, HEK293 tox inactive, Luciferase inh inactive and 3T3 cytotox 0%.
Cc1ccc([S+](=O)([O-])N2CCCC(c3nn(-c4ccc(F)cc4)c(=O)[nH]3)C2)cc1 (stereo not drawn) was read as NPR1 antag -17%, HEK293 tox inconclusive, Luciferase inh inactive and 3T3 cytotox -12%.
`COc1cccc(-c2cc(C3CCN(S(=O)(=O)c4ccc(C(C)=O)cc4)CC3)[nH]n2)c1` gave NPR1 antag 14µM*, HEK293 tox inconclusive, Luciferase inh inactive, 3T3 cytotox inconclusive, Npr1 antag conf 24µM*, NPR2 antag 24µM*, FLuc inh counter -2% and GloSensor ctrl 24µM*.
Screening OC(c1nc(Nc2cccc(C(F)(F)F)c2)n[nH]1)C1CC1 (stereo not drawn) returned NPR1 antag -12%[70.6 µM], HEK293 tox inconclusive, Luciferase inh inconclusive and 3T3 cytotox inconclusive.
For CC1=C[C@@H](CNC(=O)C2CC2)[C@H](C(C)C)C[C@H]1Cc1nc2ccccc2n1C the results were NPR1 antag 25µM*, HEK293 tox 45µM*, Luciferase inh inactive, 3T3 cytotox 100µM*, Npr1 antag conf 31µM*, NPR2 antag 35µM*, FLuc inh counter 3%[86.2 µM] and GloSensor ctrl 25µM*.
Screening CNC(=O)CCn1ncc2cc(OCc3ccccc3-c3cc(F)ccc3OC(C)C)ccc21 returned NPR1 antag -1%, HEK293 tox inconclusive, Luciferase inh inactive and 3T3 cytotox inconclusive.
`CN1CCC2(CCC1=O)CN(C(=O)c1ccc(Cn3cccn3)o1)CCN2C` (stereo not drawn) gave NPR1 antag -4%, HEK293 tox -22%, Luciferase inh inactive and 3T3 cytotox -17%.
`CN1CCCC2(CCN(c3ccc(C#N)cn3)C2)C1=O` (stereo not drawn) gave NPR1 antag -5%, HEK293 tox inactive, Luciferase inh inactive and 3T3 cytotox -3%.
For COc1ccccc1Cn1c(=O)c(C(=O)NCCSC)nc2cccnc21 the results were HEK293 tox 1% and 3T3 cytotox inconclusive.
Screening O=C1[C@@H]2C[C@@H](CN2C2CCOCC2)Oc2ccccc2N1Cc1ccc(OC(F)(F)F)cc1 returned NPR1 antag -5%, HEK293 tox inconclusive, Luciferase inh inactive and 3T3 cytotox inconclusive.
For CC(=O)c1cccc(NC(=O)Cn2c(-c3ccc(F)cc3)nc(C)c(CCO)c2=O)c1 the results were NPR1 antag -6%, HEK293 tox inconclusive, Luciferase inh inactive and 3T3 cytotox inconclusive.
Screening CNC(=O)CCn1ncc2cc(OCc3ccccc3-c3cccnc3)ccc21 returned NPR1 antag -12%[70.6 µM], HEK293 tox inconclusive, Luciferase inh inactive and 3T3 cytotox inconclusive.
Screening COc1ccc(C(=O)NC2CCN(c3cc(-c4ccc(F)cc4)[nH]n3)CC2)cc1 returned NPR1 antag -4%, HEK293 tox inconclusive, Luciferase inh inactive and 3T3 cytotox -1%.
Screening CC(C)c1noc(-c2cn(C3CCN(C(=O)c4ccc(OC(F)(F)F)cc4)C3)nn2)n1 (stereo not drawn) returned NPR1 antag 14µM*, HEK293 tox inconclusive, Luciferase inh inactive, 3T3 cytotox inconclusive, Npr1 antag conf 14µM*, NPR2 antag 19µM*, FLuc inh counter 2% and GloSensor ctrl 15µM*.
CNC(=O)c1cc[nH]c1C1CCCN(C(=O)c2ccc(Cn3ccnc3)o2)C1 (stereo not drawn) was read as NPR1 antag 1%, HEK293 tox inactive, Luciferase inh inactive and 3T3 cytotox inactive.
O=C(c1cccc(Cl)c1)N1CCCC(n2cc(-c3nc(-c4ccccc4)no3)nn2)C1 (stereo not drawn) was read as NPR1 antag 16µM*, HEK293 tox inconclusive, Luciferase inh inconclusive, 3T3 cytotox inconclusive, Npr1 antag conf 27µM*, NPR2 antag 27µM*, FLuc inh counter -29% and GloSensor ctrl 27µM*.
`COc1ccc(C2(C(=O)N3CCC(Cc4nc(-c5ccc(F)cc5)no4)CC3)CC2)cc1` gave NPR1 antag 5.6µM*, HEK293 tox inconclusive, Luciferase inh inactive, 3T3 cytotox inconclusive, Npr1 antag conf 4.8µM*, NPR2 antag 6.1µM*, FLuc inh counter 0% and GloSensor ctrl 6.1µM*.
CCc1noc(CC2CCOC3(CCN(S(=O)(=O)c4cccc(Cl)c4)CC3)C2)n1 (stereo not drawn) was read as NPR1 antag 10µM*, HEK293 tox inconclusive, Luciferase inh inactive, 3T3 cytotox inconclusive, Npr1 antag conf 22µM*, NPR2 antag inconclusive, FLuc inh counter -2% and GloSensor ctrl 22µM*.
COc1ccc(CC(=O)NC2CCN(c3cc(-c4ccc(Cl)cc4)[nH]n3)CC2)cc1OC was read as NPR1 antag 18µM*, HEK293 tox 40µM*, Luciferase inh inactive, 3T3 cytotox inconclusive, Npr1 antag conf 24µM*, NPR2 antag 22µM*, FLuc inh counter -1% and GloSensor ctrl 24µM*.
Cc1cc2[nH]cnc2c(NC(=O)CCc2cc3n(n2)CCNC3)c1C was read as NPR1 antag 3%, HEK293 tox 5%, Luciferase inh inactive and 3T3 cytotox inactive.

Bioassay records: PubChem BioAssay, National Center for Advancing Translational Sciences (NCATS)
